Only some compounds are listed: those with a hit (about 2.9% of all), similar ones and a draw of the others.
GLP1R inv ag – GLP-1 receptor (human) inverse agonism | P43220 | HEK293 GLP-1R CRE-luciferase, luminescence, 24 h; GLP-1R form is constitutively active | Potency, µM (highest dose often 38.3 µM), for the others: at the highest dose activity change, negative = inhibition, usual class: inhibitors | 410,000 tested, 1.6% active; further: potency means the concentration at half of the fitted maximal effect; on the % scale 0 is the no-effect control and ±100 the full control effect; nearly all actives have a fitted effect of over 55% in size
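GLP-1R inverse agonism mode: basal reporter luminescence in engineered HEK293 cells measured after one day of compound exposure at 37 deg C, with a 12 min room-temperature detection step.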
GLP-1R agonist – activates the human GLP-1 receptor. AID 624172. Potency, µM (doses to about 45.6 µM), without a hit: top-dose activation, hits mostly activators. HEK293 GLP-1R CRE-luciferase, luminescence, 4-6 h; cells express a hypersensitive GLP-1R form. P43220. 380,000 tested, 0.007% active; further: potency means the concentration at half of the fitted maximal effect; % of control where 0% means no effect
GLP1R cytotox – cytotoxicity counter-screen for GLP-1 receptor inverse agonists. HEK293 cAMP-luciferase reporter cells, luminescence, 24 h. Potency, µM (top dose mostly 38.3 µM), for the others: top-dose activity change, negative = inhibition, hits mostly inhibitors. 410,000 tested, 0.13% active. AID 624418;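 further: loss of luciferase light is scored as toxicity; potency means the concentration at half of the fitted maximal effect; on the % scale 0 is the no-effect control and ±100 the full control effect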
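1536-well qHTS counterscreen of the MLSMR; 200 cells/uL, 12 h pre-incubation, 23 nL cpd, 24 h at 37 deg C 5% CO2, luciferase detection reagent, 12 min RT, luminescence. Inhibition = undesired.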
ClpP mod – qHTS Assay for Activators of ClpP. ATP-dependent Clp protease proteolytic subunit (Bacillus subtilis (strain 168)), P80244. purified B. subtilis ClpP, FRET peptide cleavage, 20 min. Potency, µM (doses to about 57.5 µM), for inactives: at the highest dose activity change, negative = active. 340,000 tested, 1.9% active. AID 651965, 2013; active means well fitted falling curve with a large enough effect; inconclusive means small, poorly fitted or top-dose-only effect; inactive means no such curve, though single readings can be large or run the other way; further: potency means the concentration at half of the fitted maximal effect; the source files actives as falling curves though it sought activators and does not explain the sign; nearly all actives have a fitted effect of over 65% in size
Target sequence (P80244 whole entry, looked up): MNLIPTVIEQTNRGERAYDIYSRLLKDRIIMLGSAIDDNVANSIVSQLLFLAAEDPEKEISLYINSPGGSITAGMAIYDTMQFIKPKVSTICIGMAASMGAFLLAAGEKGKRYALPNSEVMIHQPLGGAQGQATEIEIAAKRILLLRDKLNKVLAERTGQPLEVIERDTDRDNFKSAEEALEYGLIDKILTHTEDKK
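ClpP 10 microg/mL final, pH 8 Tris/KCl buffer with BSA, glycerol, Tween-20; compound pinned in; FRET-FV substrate; RT 20 min; Ex320/Em430; ΔFRET vs ADEP 5.8 microM, DMSO, no enzyme.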
p53 reactivation – re-activators of mutant p53; H1299 p53-A138V BP100-luciferase reporter, luminescence, 24 h; Potency, µM (titrated, usually from 92.2 µM), for inactives: at the top dose activity change, positive = activation, hits mostly activators; 320,000 tested, 0.063% active; AID 504706; further: potency means the concentration at half of the fitted maximal effect; % of control where 0% means no effect; nearly all actives have a fitted effect of over 45% in size
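H1299 (p53-null), stable ts p53-A138V + BP100-Luc; 1000 cells/well, Opti-MEM/10% FBS; cpd 4 pt, 1:5; 24 h, 37 deg C, 5% CO2; detection reagent 10 min RT; luminescence.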
LDHA inh – LDHA (human) enzyme inhibition; activity change, % (values are at about 110 or 230 µM); 480,000 tested, 0.15% active; P00338; purified LDHA, NADH/diaphorase-resazurin fluorescence; active compounds read low; in the data active means activity change below about -30%; inconclusive means mostly about -25% to -30%;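 further: plate controls were DMSO wells for no effect and wells without enzyme for full effect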
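Human LDH5 (2 nM) was incubated with 0.06 mM NADH and 0.2 mM pyruvate for 5 min at room temperature in Tris pH 7.4. Remaining NADH was coupled through diaphorase/resazurin, and resorufin fluorescence was read at 0 and 20 min.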
Numbers without * were called inactive; ? = inconclusive; . = no result shown. Unless noted, the call rests on the fitted dose curve; in most records, active means well fitted curve in the direction sought with a large enough effect; inconclusive means small, poorly fitted or top-dose-only effect, or another doubt; inactive means no such curve, though single readings can be large; an effect the other way counts as inactive or inconclusive.

SMILES | GLP1R inv ag | GLP-1R agonist | GLP1R cytotox | ClpP mod | p53 reactivation | LDHA inh
CCOC(=O)c1[nH]c2cc(OC)c(OC)cc2c1NC(=O)C(C)N1CCN(Cc2ccccc2)CC1 (configuration not stated) | ? | 18% | -29% | 32µM* | -8% | 3
COc1ccc2nc(SCC(=O)O)nc(C)c2c1 | 3% | -5% | -7% | 28µM* | 0% | -3
CCN(CC)CC(=O)NN(Cc1ccccc1)c1ccccc1 | ? | 0% | -4% | 0% | -2% | -17
CCn1c2ccccc2c2nnc(SCC(=O)NC(CC(C)C)C(=O)OC)nc21 (configuration not stated) | 37% | 4% | 6% | 0% | 0% | -6
Cc1ccccc1-c1nc(-c2ccccn2)no1 | ? | -8% | -5% | . | -9% | 0
COc1ccc(-c2[nH]c3ccccc3c2SCCN)cc1 | 2µM* | -1% | ? | 3% | -2% | -9
COc1cccc(=O)c2c(C)n(C)c(C)c12 | 10% | 2% | 3% | 0% | -2% | 5
COc1ccc(OC)c(C(=O)c2ccccn2)c1 | -3% | 14% | 20% | -3% | 2% | -1
O=C(Nc1ccc(OC(F)F)cc1)Nc1cccc(C(F)(F)F)c1 | 4.5µM* | -5% | ? | 0% | 8% | 0
COCCn1c(SCc2c(Cl)cccc2Cl)nnc1-c1cccc(C)c1 | . | . | . | . | . | 9
CCn1nc(C)c(/C=N/NC(=S)Nc2ccc(Cl)cc2Cl)c1C | 4µM* | 23% | ? | 0% | 6% | -2
O=[N+]([O-])c1ccc(N=Nc2ncc[nH]2)cc1 | ? | -2% | 5.6µM* | -1% | -16% | -1
COc1cc(NC(=O)c2ccc(S(=O)(=O)N(C)c3ccccc3)cc2)cc(OC)c1 | 10µM* | 2% | -12% | -10% | 5% | -5
Cc1ccc(C(=O)N(c2ccccc2)C2CC(C)N(C(=O)c3ccco3)c3ccccc32)cc1 (configuration not stated) | 10µM* | -1% | -9% | 1% | -8% | -3
CC(=O)Nc1ccc(Nc2cc(C)nc3ccccc23)cc1 | 34% | 9% | -22% | . | . | -2
CCNc1nc(C)cc(COC)c1C#N | 42% | 1% | 2% | 67% | -1% | 3
Clc1cccc(NCc2nnc(SCc3ccccc3)o2)c1 | 7.1µM* | 7% | 1% | 0% | 3% | -4
COc1ccc(-c2cc(C(=O)N3CCCCCC3)c3ccccc3n2)cc1 | ? | ? | -1% | 6.3µM* | 2% | 2
O=C(Nc1ccc(-c2nc3cc(Cl)ccc3o2)cc1)c1cc(Br)ccc1Cl | -10% | . | -22% | 28µM* | . | -13
CN(C)Cc1cc(C(C)(C)c2ccccc2)ccc1O | 10µM* | -2% | -8% | . | . | -3
Cc1ccc2nc(NC(=O)C3CCN(S(=O)(=O)c4cnc[nH]4)CC3)sc2c1 | ? | 1% | -1% | -4% | 8% | -1
COc1ccc(Br)cc1C1NC(=O)c2c(sc3c2CCN(C)C3)N1 (configuration not stated) | 8% | -3% | 17% | -16% | 4% | -2
Cc1cc(C)cc(NC(=O)CSc2nc(N)c(NC(=O)c3cccs3)c(=O)[nH]2)c1 | 8% | 4% | 3% | -2% | -1% | -32*

Bioassay records (PubChem)
